Assay results published in PubChem BioAssay (Tox21).
Inconclusive results are not listed. Entries that show only a call come without a potency. Values without a mark were called inactive. Calls of active or inactive are those of the source. Calls follow the shape of the dose curve; as a rule, active = well fitted cell-killing curve with a large enough effect in the repeat runs; inconclusive = weak or mixed curves, or effect the other way; inactive = flat fitted curve, though single readings scatter.

Test: qHTS RealTime-Glo MT Cell Viability Assay in HepG2 cells - 0 hour (AID 1224889); also: nearly all actives have a fitted effect of over 50% in size
Details: RealTime-Glo luminescence; series mostly up to 76.8 µM
Method in brief: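 Real-time, nonlytic viability: 600 HepG2 cells/well mixed with NanoLuc enzyme plus prosubstrate; 5 h settle, compound (DMSO) added by pintool; luminescence monitored over 40 h at 37 C.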

Compound | activity change, negative = cytotoxicity | Potency
CCCCCCCCCCCCS(=O)(=O)Cl | -8.49% [at 15.8 µM] | 
Cc1cccc2c1ccc1ccccc12 |  | inactive
CC(=O)CC(N)=O |  | inactive
CCc1cccc(C)c1N(C(=O)C(=O)O)C(C)COC (configuration not stated) |  | inactive
CCC(=O)OC/C=C(\C)CCC=C(C)C |  | inactive
CCCCC/C=C\C=C\C(=O)OCC |  | inactive
CCCC(C)C=O (configuration not stated) |  | inactive
CC(O)(c1ccc(Cl)cc1)c1ccc(Cl)cc1 |  | inactive
C=Cc1ccc(O)c(OC)c1 |  | inactive
Cc1cc(Br)ccc1NC(=O)CCl |  | inactive
CC(=O)[C@]1(O)Cc2c(O)c3c(c(O)c2[C@@H](O[C@H]2C[C@H](N)[C@H](O)[C@H](C)O2)C1)C(=O)c1ccccc1C3=O |  | inactive
c1ccc2cc3c4ccccc4c4ccccc4c3cc2c1 |  | inactive
